Drawing on PubChem BioAssay, this text covers composite z-score and z-score for four compounds.

The structures appear in SMILES notation. The source made the active and inactive calls. Unless noted, how the calls were made is not given here.

The test system of assay [1] is Wnt5a (protein binding on small-molecule microarray). Description: small molecules binding Wnt5a protein – biophysical, small-molecule microarray, 635/667 nm fluorescence, primary screen (AID 1142).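 Further: fluorescence read at 667 nm with signal to noise per printed feature.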 The conditions noted are these: 635 nm fluorescence, higher = more signal.
Assay [2] can be described thus: ATP-based viability of Huh7 replicon cells – cell-based, CellTiter-Glo luminescence, basal, 48 h, cytotoxicity control for HCV replication inhibitor project, primary screen (AID 1143).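 Further: Huh7 hepatoma cells carrying a hepatitis C replication reporter with no stimulus; test concentration not given here.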 As to conditions: higher = more signal, called active from +8 up or from −8 down.
Assay [3] in a line: Pseudomonas biofilm growth suppression – PAO1 strain, BacTiter-Glo luminescence, LB-PBS, primary screen (AID 1144). As to conditions: P. aeruginosa PAO1 biofilm, 12 h, higher = more signal.
Assay [4] is described as follows: basal CRE-LacZ reporter activity in PC12 – cell-based, unstimulated, primary screen (AID 1145). As to conditions: no forskolin, luminescence, 4.5 h, higher = more signal, called active from +8 up or from −8 down.
The nature of assay [5]: forskolin-driven CRE-LacZ activity in PC12 – cell-based, CRE-LacZ reporter, forskolin-stimulated, primary screen (AID 1146).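 Further: PC12 cells with 6xCRE LacZ reporter stimulated by forskolin 10 µM; beta-galactosidase reporter signal reflecting CREB driven transcription.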 The conditions noted are these: luminescence, 4.5 h, higher = more signal, called active from +8 up or from −8 down.
Assay [6] concerns the target Streptavidin (Streptomyces avidinii) (UniProt P22629). As to the kind of experiment: compounds binding control protein streptavidin – biophysical, small-molecule microarray, 635/667 nm fluorescence, artefact control for SMM compound annotation, primary screen (AID 1147).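 Further: signal reflects streptavidin binding to arrayed compounds as a control protein.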 As to conditions: higher = more signal.
Assay [7] in a line: probe aInhba binding on compound microarray – biochemical, small-molecule microarray, 635/667 nm fluorescence, primary screen (AID 1148).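 Further: score merges 667nm spot fluorescence with signal-to-noise for antibody binding to printed compounds.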 The conditions noted are these: higher = more signal.
For assay [8], the target named is Torsin-1A (Homo sapiens) (UniProt O14656). As to the kind of experiment: TOR1A wild-type binding on microarray – cell lysate, small-molecule microarray, lysate, 635/667 nm, primary screen (AID 1149). The conditions noted are these: COS7 hTOR1A-WT lysate, 635 nm fluorescence, higher = more signal.
For assay [9] the target is unchanged. Description: torsin A mutant lysate binding on microarrays – cell lysate, small-molecule microarray, COS7 lysate, 635/667 nm fluorescence, primary screen (AID 1150).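 Further: score pools 667 nm emission and signal to noise measuring lysate protein binding.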 The conditions noted are these: COS7 hTOR1A mutant lysate, 635 nm fluorescence, higher = more signal.
Assay [10] has as its system Sonic hedgehog protein (Shh). Description: Sonic hedgehog microarray binding compounds – biochemical, small-molecule microarray, 635/667 nm fluorescence, primary screen (AID 1151).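 Further: Shh protein binding to compounds spotted on small-molecule microarray slides; score combines spot fluorescence intensity with signal-to-noise across triplicate slides.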 As to conditions: 635 nm fluorescence, higher = more signal.
Assay [11] is described as follows: optical density shifts of acrAB sulA E. coli – strain DRC41, OD650, 48 h, E. coli filamentation inducer project, primary screen (AID 1152).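 Further: E. coli MC1000 strain DRC41 lacking acrAB efflux pump and sulA.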 The conditions noted are these: higher = more signal, called active from +8 up or from −8 down.
A short description of assay [12]: probe aLefty1 binding on compound microarray – biochemical, small-molecule microarray, 635/667 nm fluorescence, primary screen (AID 1153).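 Further: score merges spot fluorescence with signal-to-noise ratio from the scanned slide images.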 The conditions noted are these: higher = more signal.
Assay [13] is described as follows: plasmodial surface anion channel blockers, osmotic lysis – cell-based, P. falciparum Indochina, OD700, 1 h, primary screen (AID 1154). As to conditions: P. falciparum Indochina infected RBC osmotic lysis, higher = more signal, called active from +8 up or from −8 down.
Assay [14] can be described thus: plasmodial surface anion channel blockers, osmotic lysis – cell-based, P. falciparum Indochina, OD700, 2 h, primary screen (AID 1155).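 Further: lysis reports solute entry through the parasite surface anion channel PSAC.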 The conditions noted are these: P. falciparum Indochina infected erythrocytes, higher = more signal, called active from +8 up or from −8 down.
Assay [15] in a line: changes in parasitized red cell lysis, either direction – P. falciparum Indochina, OD700, 3 h, PSAC antagonist project, primary screen (AID 1156). The conditions noted are these: P. falciparum-infected erythrocytes, osmotic lysis, higher = more signal, called active from +8 up or from −8 down.
A short description of assay [16]: plasmodial surface anion channel blockers, osmotic lysis – cell-based, P. falciparum Indochina, OD700, 18 h, primary screen (AID 1157). As to conditions: P. falciparum Indochina infected erythrocytes, osmotic lysis OD700, 18 h; higher = more signal, called active from +8 up or from −8 down.
Assay [17] is described as follows: S6 kinase pathway phospho-S6 level changes – cell-based, A549, cytoblot, luminescence, serum-stimulated, primary screen (AID 1158).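 Further: serum-stimulated A549 lung adenocarcinoma cells; signal is phosphorylated S6 detected by cytoblot immunostaining with HRP secondary.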 The conditions noted are these: 5 h, higher = more signal.
In assay [18] the target is NADPH oxidase 2 (Homo sapiens) (UniProt P04839). As to the kind of experiment: compounds shifting NOX2 Amplex Red fluorescence – cell-based, HEK293-NOX2, PMA-stimulated, NOX inhibitor project, primary screen (AID 1159). Further: test concentration not given here. As to conditions: 45 min, higher = more signal, called active from +8 up or from −8 down.
Assay [19] deals with NADPH oxidase 4 (Homo sapiens) (UniProt Q9NPH5). As to the kind of experiment: compounds shifting NOX4 Amplex Red fluorescence – cell-based, HEK293-NOX4, tetracycline-induced, NOX inhibitor project, primary screen (AID 1160). The conditions noted are these: HEK293-NOX4, Amplex Red H2O2 fluorescence, 45 min; higher = more signal, called active from +8 up or from −8 down.
Assay [20] addresses NADPH oxidase 5 (Homo sapiens) (UniProt Q96PH1). Description: compounds shifting NOX5 Amplex Red fluorescence – cell-based, HEK293-NOX5, NOX inhibitor project, primary screen (AID 1161). As to conditions: HEK293-NOX5, ionomycin, 45 min, higher = more signal.

Sequence of NADPH oxidase 2 (Homo sapiens) (P04839 whole entry, looked up): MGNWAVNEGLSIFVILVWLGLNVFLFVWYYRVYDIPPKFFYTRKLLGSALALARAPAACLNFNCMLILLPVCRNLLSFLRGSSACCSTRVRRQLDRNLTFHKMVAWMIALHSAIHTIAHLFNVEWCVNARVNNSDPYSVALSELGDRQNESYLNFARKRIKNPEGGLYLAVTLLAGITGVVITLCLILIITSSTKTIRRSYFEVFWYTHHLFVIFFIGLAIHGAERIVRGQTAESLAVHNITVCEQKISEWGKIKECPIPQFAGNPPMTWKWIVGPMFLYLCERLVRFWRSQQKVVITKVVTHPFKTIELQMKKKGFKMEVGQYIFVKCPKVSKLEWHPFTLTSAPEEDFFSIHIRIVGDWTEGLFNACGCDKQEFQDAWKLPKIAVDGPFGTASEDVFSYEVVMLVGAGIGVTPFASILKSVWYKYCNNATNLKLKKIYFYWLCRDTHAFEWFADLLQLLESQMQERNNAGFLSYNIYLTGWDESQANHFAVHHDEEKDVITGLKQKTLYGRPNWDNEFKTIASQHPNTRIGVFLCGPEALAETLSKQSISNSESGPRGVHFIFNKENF
Sequence of Torsin-1A (Homo sapiens) (O14656 whole entry, looked up): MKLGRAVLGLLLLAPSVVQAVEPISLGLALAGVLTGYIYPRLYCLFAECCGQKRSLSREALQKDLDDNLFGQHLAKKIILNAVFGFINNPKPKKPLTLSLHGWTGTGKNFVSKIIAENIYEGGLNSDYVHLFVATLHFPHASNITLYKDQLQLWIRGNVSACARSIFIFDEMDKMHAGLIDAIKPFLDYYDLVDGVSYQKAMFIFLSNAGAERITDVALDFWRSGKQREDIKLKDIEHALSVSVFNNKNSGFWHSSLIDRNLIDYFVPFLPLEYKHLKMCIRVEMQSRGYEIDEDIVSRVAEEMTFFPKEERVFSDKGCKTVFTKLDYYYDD
Sequence of Streptavidin (Streptomyces avidinii) (P22629 whole entry, looked up): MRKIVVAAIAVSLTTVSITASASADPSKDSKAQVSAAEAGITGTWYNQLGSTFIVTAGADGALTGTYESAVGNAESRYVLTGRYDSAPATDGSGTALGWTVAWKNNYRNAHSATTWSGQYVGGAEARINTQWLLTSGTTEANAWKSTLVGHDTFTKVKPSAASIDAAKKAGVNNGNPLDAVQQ
Sequence of NADPH oxidase 4 (Homo sapiens) (Q9NPH5 whole entry, looked up): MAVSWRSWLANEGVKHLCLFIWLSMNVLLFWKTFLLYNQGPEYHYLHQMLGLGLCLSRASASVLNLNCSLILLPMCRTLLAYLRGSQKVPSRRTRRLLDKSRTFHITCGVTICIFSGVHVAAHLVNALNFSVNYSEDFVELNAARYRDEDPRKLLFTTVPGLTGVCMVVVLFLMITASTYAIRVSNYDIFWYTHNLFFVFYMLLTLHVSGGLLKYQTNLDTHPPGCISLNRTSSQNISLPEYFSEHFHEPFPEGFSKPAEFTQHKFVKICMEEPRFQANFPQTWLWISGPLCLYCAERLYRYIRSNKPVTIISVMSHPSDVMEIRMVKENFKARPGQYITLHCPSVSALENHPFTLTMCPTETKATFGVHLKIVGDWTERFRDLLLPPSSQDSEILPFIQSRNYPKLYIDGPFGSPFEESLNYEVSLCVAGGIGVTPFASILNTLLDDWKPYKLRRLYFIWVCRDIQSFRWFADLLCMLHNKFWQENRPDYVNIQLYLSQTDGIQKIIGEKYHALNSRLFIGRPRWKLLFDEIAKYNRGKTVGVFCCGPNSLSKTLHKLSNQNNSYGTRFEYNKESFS
Sequence of NADPH oxidase 5 (Homo sapiens) (Q96PH1 whole entry, looked up): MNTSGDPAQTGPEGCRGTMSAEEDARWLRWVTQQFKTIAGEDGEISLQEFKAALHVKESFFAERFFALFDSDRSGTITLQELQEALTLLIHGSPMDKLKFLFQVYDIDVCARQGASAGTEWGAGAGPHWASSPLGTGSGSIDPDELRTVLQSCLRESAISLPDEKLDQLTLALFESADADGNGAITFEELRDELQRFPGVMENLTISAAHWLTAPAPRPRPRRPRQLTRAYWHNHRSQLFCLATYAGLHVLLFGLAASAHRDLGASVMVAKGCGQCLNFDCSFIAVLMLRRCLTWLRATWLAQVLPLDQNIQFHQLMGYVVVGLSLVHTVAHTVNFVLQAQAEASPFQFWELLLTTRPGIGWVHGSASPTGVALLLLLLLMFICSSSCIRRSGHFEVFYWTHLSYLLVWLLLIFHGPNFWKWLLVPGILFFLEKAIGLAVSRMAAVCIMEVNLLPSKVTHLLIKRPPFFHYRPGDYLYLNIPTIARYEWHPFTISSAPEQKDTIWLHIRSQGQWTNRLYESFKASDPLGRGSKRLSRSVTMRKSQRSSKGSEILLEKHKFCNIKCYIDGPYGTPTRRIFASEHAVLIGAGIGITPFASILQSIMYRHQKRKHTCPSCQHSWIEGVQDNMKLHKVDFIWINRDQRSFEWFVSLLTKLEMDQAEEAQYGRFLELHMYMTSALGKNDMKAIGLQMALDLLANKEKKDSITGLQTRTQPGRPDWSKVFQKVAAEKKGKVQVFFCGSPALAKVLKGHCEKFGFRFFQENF

As to `COC(=O)C(CC#Cc1ccc2c(c1)[C@]1(C(=O)N2)[C@H](c2ccc(OCCO)cc2)N2[C@H](c3ccccc3)[C@H](c3ccccc3)OC(=O)[C@H]2[C@@H]1C(=O)O)C(=O)OC`, the composite z-score in [1] stood at 0.138; in assay [6] it was 0.344; in [7] it was 0.717; with Torsin-1A (Homo sapiens) [8] it was 0.477; in the assay with Torsin-1A (Homo sapiens) [9], 0.538; in assay [10], 0.759. This compound also gave a composite z-score in [12] of 0.685. Moreover, the z-score in assay [2] was -0.565 (inactive); in assay [3], -1.11 (inactive); in assay [4], -0.554 (inactive); in assay [5], 0.295 (inactive); in assay [11], 1.55 (inactive); in assay [13], 4.99 (inactive). Further, the z-score is 0.441 (inactive) in assay [14]; 1.17 (inactive) in assay [15]; -0.121 (inactive) in assay [16]; 0.641 in [17]; 1.18 (inactive) in assay [18]; 0.0107 (inactive) in assay [19]. Moreover, the z-score in assay [20] stood at 0.918.
On to `O=C1O[C@@H](c2ccccc2)[C@@H](c2ccccc2)N2[C@@H](c3ccc(O)cc3)[C@]3(C(=O)Nc4ccc(C#CC5(O)CCCCCC5)cc43)[C@@H](C(=O)N3CCN(c4ncccn4)CC3)[C@H]12`, for which the composite z-score was 0.149 in [1]; 0.849 in assay [6]; -0.144 in assay [7]; 1.42 with Torsin-1A (Homo sapiens) [8]; 0.743 with Torsin-1A (Homo sapiens) [9]; 0.358 in assay [10]. Moreover, in [12], the composite z-score worked out at 0.214. In addition, the z-score in assay [2] is -1.37 (inactive); in assay [3] it was -0.775 (inactive); in assay [4], -0.231 (inactive); in assay [5] it was 0.204 (inactive); in [11], 1.36 (inactive); in assay [13], 0.0075 (inactive). Moreover, the z-score in [14] was -0.443 (inactive); in [15], -5.11 (inactive); in assay [16], -0.195 (inactive); in [17], -0.181; in [18] it was 1.07 (inactive); in [19], 0.74 (inactive). Besides, in [20], the z-score is 0.443.
For the compound `OCCCC1=CC(c2cccs2)N(Cc2cccc(OC(F)(F)F)c2)CC1` (stereo not given), the composite z-score is -0.335 in assay [1]; -0.889 in assay [6]; -0.179 in [7]; 0.331 with Torsin-1A (Homo sapiens) [8]; -0.632 with Torsin-1A (Homo sapiens) [9]; 0.243 in [10]. Besides, the composite z-score in assay [12] is -0.0109. The z-score in [2] is -1.06 (inactive); in assay [3] it was 0.839 (inactive); in [4] it was 0.593 (inactive); in assay [5], -0.368 (inactive); in assay [11], -1.07 (inactive); in [13], 7.72 (inactive). Besides, the z-score was 1.33 (inactive) in assay [14]; -0.499 (inactive) in [15]; 1.07 (inactive) in assay [16]; -0.105 in assay [17]; -0.257 (inactive) in assay [18]; -1.27 (inactive) in assay [19]. The z-score in assay [20] was -1.11.
In the case of `O=C1OCCC=C[C@H]2OC34C=CCN(Cn5nnc6ccccc65)C(=O)[C@H]3N(CCCCCO)C(=O)[C@@H]4C12` (stereo not given in full), the composite z-score in [1] is -0.355; in [6], -0.686; in [7], -0.0762; with Torsin-1A (Homo sapiens) [8], 0.97; with Torsin-1A (Homo sapiens) [9] it was 1.15; in assay [10] it was 0.0364. Further, the composite z-score in [12] worked out at 0.119. For the same compound, the z-score was 0.399 (inactive) in assay [2]; -1.04 (inactive) in assay [3]; 0.0564 (inactive) in assay [4]; 0.804 (inactive) in assay [5]; 0.592 (inactive) in assay [11]; 2.34 (inactive) in [13]. Also, the z-score in [14] is 0.573 (inactive); in assay [15] it was 2.35 (inactive); in [16] it was 0.281 (inactive); in [17], 0.0848; in assay [18] it was 1.4 (inactive); in assay [19] it was 0.279 (inactive). Besides, the z-score in assay [20] was 1.51.
